Compounds without any hit were thinned out: in the full panel of roughly 83,000, 20% have a hit.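 In brief: 96-well plates, 48 h treatment, single concentration, percent growth endpoint.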 Activity calls are given as the source filed them. The calls were made as follows: active = growth percent below 10; inactive = the rest.
What was measured:
Test in all cases: NCI-60 one-dose screen, 48 h (100 = growth as untreated, 0 = no growth, -100 = all killed)
Settings in all cases: 10 µM unless noted
RPMI-8226 leukemia = tested on: RPMI-8226 leukemia
OVCAR-8 ovarian = tested on: OVCAR-8 ovarian
OVCAR-5 ovarian = tested on: OVCAR-5 ovarian
OVCAR-4 ovarian = tested on: OVCAR-4 ovarian
SK-OV-3 ovarian = tested on: SK-OV-3 ovarian
IGROV1 ovarian = tested on: IGROV1 ovarian
OVCAR-3 ovarian = tested on: OVCAR-3 ovarian
HS 578T breast = tested on: HS 578T breast
NCI/ADR-RES ovarian = tested on: NCI/ADR-RES ovarian
T-47D breast = tested on: T-47D breast

Measured: growth

NNC(=O)C1CC2c3ccccc3C1c1ccccc12 (stereo not given)
inactive: RPMI-8226 leukemia 90.1% | OVCAR-8 ovarian 102% | OVCAR-5 ovarian 99.4% | OVCAR-4 ovarian 106% | SK-OV-3 ovarian 112% | IGROV1 ovarian 110% | OVCAR-3 ovarian 102% | HS 578T breast 102% | NCI/ADR-RES ovarian 103% | T-47D breast 112%

O=C(Nc1nc(-c2ccc(Cl)cc2)cs1)c1cc(O)c(O)c(O)c1
inactive: RPMI-8226 leukemia 17.1% | OVCAR-8 ovarian 15.5% | OVCAR-5 ovarian 62.6% | OVCAR-4 ovarian 27.8% | SK-OV-3 ovarian 43.4% | IGROV1 ovarian 15.7% | OVCAR-3 ovarian 40.1% | HS 578T breast 61.9% | NCI/ADR-RES ovarian 13.6% | T-47D breast 25.4%

NC(N)=NN=c1c(=O)c2ccccc2c1=O
inactive: RPMI-8226 leukemia 60.1% | OVCAR-8 ovarian 81.5% | OVCAR-5 ovarian 98.9% | OVCAR-4 ovarian 103% | SK-OV-3 ovarian 98.1% | IGROV1 ovarian 102% | OVCAR-3 ovarian 80.6% | HS 578T breast 109% | NCI/ADR-RES ovarian 91.7% | T-47D breast 116%

C[n+]1c2ccccc2c(NC2CCNCC2)c2[nH]c3ccccc3c21
inactive: OVCAR-8 ovarian 15.2% | OVCAR-5 ovarian 36.3% | NCI/ADR-RES ovarian 96.5%
active: RPMI-8226 leukemia -40.8% | OVCAR-4 ovarian 4.1% | SK-OV-3 ovarian -0.545% | IGROV1 ovarian -20.9% | OVCAR-3 ovarian -1.97% | HS 578T breast -38% | T-47D breast -9.19%

CC[N+](CC)(CCOCCOCC[N+](CC)(CC)Cc1ccc([N+](=O)[O-])cc1)Cc1ccc([N+](=O)[O-])cc1
inactive: RPMI-8226 leukemia 96.6% | OVCAR-8 ovarian 103% | OVCAR-5 ovarian 98.8% | OVCAR-4 ovarian 106% | SK-OV-3 ovarian 112% | IGROV1 ovarian 125% | OVCAR-3 ovarian 116% | HS 578T breast 133% | NCI/ADR-RES ovarian 98.9% | T-47D breast 95.3%

C/C(=C\CCc1ccoc1)CC/C=C(\C)CCCN1CCC(CO)CC1
active: RPMI-8226 leukemia 3.35%
inactive: OVCAR-8 ovarian 77.7% | OVCAR-5 ovarian 76.4% | OVCAR-4 ovarian 52.5% | SK-OV-3 ovarian 65.1% | IGROV1 ovarian 67.8% | OVCAR-3 ovarian 82.4% | HS 578T breast 57.5% | NCI/ADR-RES ovarian 73.4% | T-47D breast 35.9%

CCCCc1nc(Cl)c(CO)n1Cc1ccc(-c2ccccc2-c2nn[nH]n2)cc1
inactive: RPMI-8226 leukemia 115% | OVCAR-8 ovarian 103% | OVCAR-5 ovarian 101% | OVCAR-4 ovarian 109% | SK-OV-3 ovarian 106% | IGROV1 ovarian 104% | OVCAR-3 ovarian 111% | HS 578T breast 110% | NCI/ADR-RES ovarian 105% | T-47D breast 110%

O=C1CCCN1C1CCN(Cc2cc3ccccc3[nH]c2=O)c2ccccc21 (stereo not given)
inactive: OVCAR-8 ovarian 101% | OVCAR-5 ovarian 91.3% | OVCAR-4 ovarian 82.6% | SK-OV-3 ovarian 93.8% | IGROV1 ovarian 90% | OVCAR-3 ovarian 98.8% | HS 578T breast 98% | NCI/ADR-RES ovarian 97.4% | T-47D breast 60.1%
active: RPMI-8226 leukemia 3.19%

CCC1=C(c2ccc(OC)cc2)C(C)Oc2cc(OC(C)=O)ccc21 (stereo not given)
inactive: RPMI-8226 leukemia 75.6% | OVCAR-8 ovarian 68.8% | OVCAR-5 ovarian 128% | OVCAR-4 ovarian 72.4% | SK-OV-3 ovarian 80.6% | IGROV1 ovarian 104% | OVCAR-3 ovarian 86.9% | HS 578T breast 83.5% | NCI/ADR-RES ovarian 75.6% | T-47D breast 65.4%

O=C1/C(=C/c2ccc([N+](=O)[O-])o2)Oc2ccc(Cl)cc21
active: RPMI-8226 leukemia -11.3% | OVCAR-8 ovarian -14.9% | OVCAR-4 ovarian -48% | IGROV1 ovarian -53.6% | OVCAR-3 ovarian -74.5% | T-47D breast -28.9%
inactive: OVCAR-5 ovarian 46.1% | SK-OV-3 ovarian 85.6% | HS 578T breast 68.7% | NCI/ADR-RES ovarian 56.1%

COc1cccc(C2C(C#N)=C(N)Oc3cc(OC)ccc32)c1 (stereo not given)
active: RPMI-8226 leukemia 9.12% | OVCAR-8 ovarian 3.88% | SK-OV-3 ovarian 3.13% | OVCAR-3 ovarian -28.9% | NCI/ADR-RES ovarian 3.99%
inactive: OVCAR-5 ovarian 34.4% | OVCAR-4 ovarian 59.3% | IGROV1 ovarian 10.9% | HS 578T breast 11.3% | T-47D breast 55.8%

COc1cc([C@@H]2c3cc4c(cc3C(O[C@@H]3O[C@@H]5CO[C@@H](c6cccs6)OC5[C@H](O)[C@H]3O)C3COC(=O)[C@@H]32)OCO4)cc(OC)c1O (stereo not given in full)
inactive: OVCAR-4 ovarian 13.8% | NCI/ADR-RES ovarian 60.3%
active: RPMI-8226 leukemia -20.8% | OVCAR-8 ovarian -43% | OVCAR-5 ovarian -9.71% | SK-OV-3 ovarian -13.6% | IGROV1 ovarian -5.65% | OVCAR-3 ovarian -54% | HS 578T breast -3.69% | T-47D breast -0.0776%

CC(=O)O[C@H]1C(=O)[C@@]2(C)C([C@H](OC(=O)c3ccccc3)[C@]3(O)C[C@H](OC(=O)[C@H](O)[C@@H](NC(=O)c4ccccc4)c4ccccc4)C(C)=C1C3(C)C)[C@]1(OC(C)=O)CO[C@@H]1C[C@@H]2O (stereo not given in full)
active: RPMI-8226 leukemia 3.77% | OVCAR-3 ovarian -9.4%
inactive: OVCAR-8 ovarian 26.6% | OVCAR-5 ovarian 27.2% | OVCAR-4 ovarian 46.5% | SK-OV-3 ovarian 18.1% | IGROV1 ovarian 42% | HS 578T breast 14.9% | NCI/ADR-RES ovarian 43.9% | T-47D breast 47.3%

CCn1c2c(c3ccccc31)SC1c3cccn3CCN1C2=S (stereo not given)
inactive: RPMI-8226 leukemia 76.7% | OVCAR-8 ovarian 94.4% | OVCAR-5 ovarian 104% | OVCAR-4 ovarian 54.5% | SK-OV-3 ovarian 99.9% | IGROV1 ovarian 80% | OVCAR-3 ovarian 100% | HS 578T breast 81.2% | NCI/ADR-RES ovarian 102% | T-47D breast 41.9%

Cc1ccc(NC(=O)Nc2ccc(-c3cccnc3)cc2N2CCC(CO)CC2)cc1
inactive: RPMI-8226 leukemia 19.4% | OVCAR-8 ovarian 44.2% | OVCAR-5 ovarian 43.6% | OVCAR-4 ovarian 45% | SK-OV-3 ovarian 28.4% | IGROV1 ovarian 63.1% | HS 578T breast 10.6% | NCI/ADR-RES ovarian 40% | T-47D breast 42.7%
active: OVCAR-3 ovarian 4.71%

c1cnc2n[nH]c(Nc3ncnc4c3sc3ncccc34)c2c1
inactive: RPMI-8226 leukemia 88.1% | OVCAR-8 ovarian 96.8% | OVCAR-5 ovarian 93.2% | OVCAR-4 ovarian 102% | SK-OV-3 ovarian 102% | IGROV1 ovarian 109% | OVCAR-3 ovarian 111% | HS 578T breast 117% | NCI/ADR-RES ovarian 104% | T-47D breast 93.5%

C=C1CC[C@@H]2[C@](C)(COC(C)=O)[C@H](OC(C)=O)CC[C@@]2(C)[C@@H]1CC(Nc1ccc(S(=O)(=O)Nc2cc(C)on2)cc1)C1=CCOC1=O (stereo not given in full)
active: RPMI-8226 leukemia -15.2% | OVCAR-3 ovarian 7.95%
inactive: OVCAR-8 ovarian 16.1% | OVCAR-5 ovarian 52.2% | OVCAR-4 ovarian 68.2% | SK-OV-3 ovarian 109% | IGROV1 ovarian 62.6% | HS 578T breast 89.5% | NCI/ADR-RES ovarian 31.6% | T-47D breast 63.6%
